Source: the supplement of paper PMC12669032

Each compound was assayed on Roseburia intestinalis (assay: growth AUC relative to DMSO control (median of replicates) (fraction); higher = more growth (less inhibition), active = hit call of the paper). Details: 20 µM; 24 h;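 active = AUC reduced over 20% with Padj below 0.05 in at least 2 of 3 replicates; inactive = otherwise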.
Summary of the method: (§1)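 Gut bacterial monocultures in mGAM were treated with 20 µM compound (1% DMSO) and grown anaerobically at 37 °C in round-bottom 96-well plates from OD600 0.05. OD600 was read hourly for 24 h, with the minimum OD set to 0. Area under the growth curve was normalised to the plate median of solvent-only wells, or to row and column medians on the industrial chemical plate. Each value is the median of three biological replicates, each grown on a separate day.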

Compound	growth AUC
CCOC1Oc2ccc(OS(C)(=O)=O)cc2C1(C)C (stereo not drawn)	0.924 (inactive)
O=[N+]([O-])c1ccc2ccc3cccc4ccc1c2c34	1.28 (inactive)
CNC(=O)Oc1cccc(N=CN(C)C)c1.Cl	0.992 (inactive)
ClC1=C(Cl)C2(Cl)C3COCC3C1(Cl)C2(Cl)Cl (stereo not drawn)	1.08 (inactive)
O=CNC(N1CCN(C(NC=O)C(Cl)(Cl)Cl)CC1)C(Cl)(Cl)Cl (stereo not drawn)	0.934 (inactive)
Nc1c(Cl)c(Cl)c(Cl)c(Cl)c1Cl	0.986 (inactive)
CCOP(=O)(OCC)Oc1ccc(S(C)(=O)=O)cc1	0.974 (inactive)
COP(=S)(OC)Oc1ccc(Sc2ccc(OP(=S)(OC)OC)cc2)cc1	1.03 (inactive)
CCOP(=O)(N=C1SCC(C)S1)OCC (stereo not drawn)	0.969 (inactive)
COc1cc(OC)nc(Sc2cccc(Cl)c2C(=O)O)n1	0.984 (inactive)
C=C(C)[C@H]1Cc2c(ccc3c2O[C@@H]2COc4cc(OC)c(OC)cc4[C@@H]2C3=O)O1	0.935 (inactive)
CNC(=O)c1cc(C#N)cc(C)c1NC(=O)c1cc(Br)nn1-c1ncccc1Cl	0.961 (inactive)
S=C1NCCN1	1.01 (inactive)
COC(=O)C1(O)c2ccccc2-c2ccccc21	1 (inactive)
N#Cc1c(Cl)cccc1Cl	1.07 (inactive)
Cc1cccc(C)c1N(Cn1cccn1)C(=O)CCl	0.935 (inactive)
CN(C)C(=S)SSC(=S)N(C)C	0.822 (inactive)
CCCN(CCC)c1c([N+](=O)[O-])cc(C(C)C)cc1[N+](=O)[O-]	1.01 (inactive)
COc1cc(Cl)c(OC)cc1Cl	1.04 (inactive)
CCNc1nc(Cl)nc(NC(C)(C)C#N)n1	1.03 (inactive)

Compound	growth AUC
CC(Oc1ccc(Oc2nc3ccc(Cl)cc3o2)cc1)C(=O)O (racemic)	1.12 (inactive)
CCCCCCCCSC(=O)Oc1cc(Cl)nnc1-c1ccccc1	1.06 (inactive)
Nc1cccc(Cl)c1Cl	1.02 (inactive)
CCOC(=O)CCN(SN(C)C(=O)Oc1cccc2c1OC(C)(C)C2)C(C)C	1.02 (inactive)
CCOc1ccc(C(C)(C)COCc2cccc(Oc3ccccc3)c2)cc1	0.975 (inactive)
N#CC(CCc1ccc(Cl)cc1)(Cn1cncn1)c1ccccc1 (stereo not drawn)	0.911 (inactive)
O=C(NC(=O)c1c(F)cccc1F)Nc1cc(Cl)c(OC(F)(F)C(F)C(F)(F)F)cc1Cl (stereo not drawn)	1.02 (inactive)
C#CCOc1ccc(CCNC(=O)C(OCC#C)c2ccc(Cl)cc2)cc1OC (stereo not drawn)	0.959 (inactive)
CC(Oc1ccc(Oc2ccc(C(F)(F)F)cn2)cc1)C(=O)O (stereo not drawn)	0.908 (inactive)
COP(=S)(NC(C)C)Oc1ccccc1C(=O)OC(C)C (stereo not drawn)	0.938 (inactive)
Cc1cccc(C)c1N	0.977 (inactive)
CNC(=O)/C=C(\C)OP(=O)(OC)OC	1.07 (inactive)
COC(=O)C(Cl)Cl	0.918 (inactive)
CCCCC(O)(Cn1cncn1)c1ccc(Cl)cc1Cl (stereo not drawn)	1 (inactive)
COc1nc(C)nc(NC(=O)NS(=O)(=O)c2ccccc2CCC(F)(F)F)n1	0.98 (inactive)
O=c1[nH]c2c(c(=O)n1C1CCCCC1)CCC2	0.982 (inactive)
CNC(=O)CSP(=S)(OC)OC	0.982 (inactive)
O=C(Nc1ccccc1)N(Cc1ccc(Cl)cc1)C1CCCC1	0.991 (inactive)
COP(=O)(OC)SCn1c(=O)oc2cc(Cl)cnc21	1.06 (inactive)

The compounds below were run on Streptococcus salivarius in the same assay as above. Details: 20 µM; 24 h.
Summary of the method: as §1

Compound	growth AUC
CCOC1Oc2ccc(OS(C)(=O)=O)cc2C1(C)C (stereo not drawn)	0.964 (inactive)
O=[N+]([O-])c1ccc2ccc3cccc4ccc1c2c34	1.06 (inactive)
CNC(=O)Oc1cccc(N=CN(C)C)c1.Cl	1.02 (inactive)
ClC1=C(Cl)C2(Cl)C3COCC3C1(Cl)C2(Cl)Cl (stereo not drawn)	0.915 (inactive)
O=CNC(N1CCN(C(NC=O)C(Cl)(Cl)Cl)CC1)C(Cl)(Cl)Cl (stereo not drawn)	0.982 (inactive)
Nc1c(Cl)c(Cl)c(Cl)c(Cl)c1Cl	0.983 (inactive)
CCOP(=O)(OCC)Oc1ccc(S(C)(=O)=O)cc1	1.02 (inactive)
COP(=S)(OC)Oc1ccc(Sc2ccc(OP(=S)(OC)OC)cc2)cc1	1.01 (inactive)
CCOP(=O)(N=C1SCC(C)S1)OCC (stereo not drawn)	0.987 (inactive)
COc1cc(OC)nc(Sc2cccc(Cl)c2C(=O)O)n1	0.973 (inactive)
C=C(C)[C@H]1Cc2c(ccc3c2O[C@@H]2COc4cc(OC)c(OC)cc4[C@@H]2C3=O)O1	1.02 (inactive)
CNC(=O)c1cc(C#N)cc(C)c1NC(=O)c1cc(Br)nn1-c1ncccc1Cl	1.04 (inactive)
S=C1NCCN1	0.992 (inactive)
COC(=O)C1(O)c2ccccc2-c2ccccc21	1 (inactive)
N#Cc1c(Cl)cccc1Cl	0.951 (inactive)
Cc1cccc(C)c1N(Cn1cccn1)C(=O)CCl	0.999 (inactive)
CN(C)C(=S)SSC(=S)N(C)C	0.956 (inactive)
CCCN(CCC)c1c([N+](=O)[O-])cc(C(C)C)cc1[N+](=O)[O-]	0.99 (inactive)
COc1cc(Cl)c(OC)cc1Cl	1.04 (inactive)
CCNc1nc(Cl)nc(NC(C)(C)C#N)n1	0.976 (inactive)

Compound	growth AUC
CC(Oc1ccc(Oc2nc3ccc(Cl)cc3o2)cc1)C(=O)O (racemic)	0.999 (inactive)
CCCCCCCCSC(=O)Oc1cc(Cl)nnc1-c1ccccc1	0.963 (inactive)
Nc1cccc(Cl)c1Cl	1.01 (inactive)
CCOC(=O)CCN(SN(C)C(=O)Oc1cccc2c1OC(C)(C)C2)C(C)C	0.998 (inactive)
CCOc1ccc(C(C)(C)COCc2cccc(Oc3ccccc3)c2)cc1	0.983 (inactive)
N#CC(CCc1ccc(Cl)cc1)(Cn1cncn1)c1ccccc1 (stereo not drawn)	0.934 (inactive)
O=C(NC(=O)c1c(F)cccc1F)Nc1cc(Cl)c(OC(F)(F)C(F)C(F)(F)F)cc1Cl (stereo not drawn)	0.958 (inactive)
C#CCOc1ccc(CCNC(=O)C(OCC#C)c2ccc(Cl)cc2)cc1OC (stereo not drawn)	0.984 (inactive)
CC(Oc1ccc(Oc2ccc(C(F)(F)F)cn2)cc1)C(=O)O (stereo not drawn)	0.93 (inactive)
COP(=S)(NC(C)C)Oc1ccccc1C(=O)OC(C)C (stereo not drawn)	0.977 (inactive)
Cc1cccc(C)c1N	1.04 (inactive)
CNC(=O)/C=C(\C)OP(=O)(OC)OC	1.04 (inactive)
COC(=O)C(Cl)Cl	0.985 (inactive)
CCCCC(O)(Cn1cncn1)c1ccc(Cl)cc1Cl (stereo not drawn)	0.991 (inactive)
COc1nc(C)nc(NC(=O)NS(=O)(=O)c2ccccc2CCC(F)(F)F)n1	0.989 (inactive)
O=c1[nH]c2c(c(=O)n1C1CCCCC1)CCC2	0.998 (inactive)
CNC(=O)CSP(=S)(OC)OC	0.968 (inactive)
O=C(Nc1ccccc1)N(Cc1ccc(Cl)cc1)C1CCCC1	0.994 (inactive)
COP(=O)(OC)SCn1c(=O)oc2cc(Cl)cnc21	0.978 (inactive)
